Reference: the supplement of paper PMC13380429
Unmarked numbers belong to inactive results.

Test system: Vero E6 infected with SARS-CoV-2
Assay: inhibition of SARS-CoV-2 cytopathic effect; higher = more antiviral protection, active = above 15
Conditions: 48 h

| Compound | inhibition of SARS-CoV-2 cytopathic effect (1 nM) | inhibition of SARS-CoV-2 cytopathic effect (8.33 nM) | inhibition of SARS-CoV-2 cytopathic effect (100 nM) | inhibition of SARS-CoV-2 cytopathic effect (833.33 nM) | inhibition of SARS-CoV-2 cytopathic effect (10000 nM) |
| --- | --- | --- | --- | --- | --- |
| CC1CCC(NC(=O)N(CCCl)N=O)CC1 (stereo not given) [semustine] | 1.43% | 1.15% | -3.63% | -1.54% | 0.45% |
| NS(=O)(=O)Nc1ncnc(OCCOc2ncc(Br)cn2)c1-c1ccc(Br)cc1 | -1.74% | -0.97% | -0.65% | -3.11% | -3.32% |
| CC(=O)Nc1ccc(OCC(O)CNC(C)C)cc1 (stereo not given) [practolol] | 0.44% | 0.3% | 0.26% | 2.84% | 5.44% |
| CC(C)c1ccc(C(=O)c2cccs2)c(SCCCCCCCCN(C)C)n1 | -1.33% | 0.45% | 2.39% | 1.71% | 68.5% (active) |
| O=C(NC1CCNCC1)[C@@H]1CC[C@@H]2CN1C(=O)N2OS(=O)(=O)O [relebactam] | 0.07% | 1.87% | 1.26% | -0.84% | -1.06% |
| O=C1c2c(O)cccc2C([C@@H]2O[C@H](CO)[C@@H](O)[C@H](O)[C@H]2O)c2cc(CO)cc(O)c21 (stereo not given in full) [aloin] | -0.62% | 0.1% | -0.43% | 1.27% | 1.29% |
| NC(=O)C1=CN([C@@H]2O[C@H](COP(=O)(O)OP(=O)(O)OC[C@H]3O[C@@H](n4cnc5c(N)ncnc54)[C@H](O)[C@@H]3O)[C@@H](O)[C@H]2O)C=CC1 [coenzyme-I] | -3.2% | -4.29% | 1.16% | 1.03% | 1.66% |
| CC1(C)OC(=O)NC1=O [dimethadione] | -1.41% | -1.5% | 0.11% | 0.78% | 0.15% |
| Nc1nc2c(ncn2COCCO)c(=O)[nH]1 [acyclovir] | 12.6% | 6.63% | 6.1% | 7.16% | 2.2% |
| Fc1ccc(C(c2ccccc2)(c2ccccc2F)n2ccnc2)cc1 (stereo not given) [flutrimazole] | -1.84% | -3.27% | -4.23% | -1.83% | -1.07% |
| CO[C@@]1(NC(=O)CSC[C@@H](N)C(=O)O)C(=O)N2C(C(=O)O)=C(CSc3nnnn3C)CS[C@@H]21 [cefminox] | -0.91% | 0.78% | -1.2% | -1.63% | 1.75% |
| Cc1c(-c2ccc(-c3ccccc3F)cc2)nc2ccc(F)cc2c1C(=O)O [brequinar] | 0.47% | -5.34% | -4.42% | -4.61% | -4.4% |
| Cc1cc(F)c(Nc2ncnc3cc(OCc4ccccc4)ccc23)cc1O | -3.67% | -0.24% | -1.17% | -2.03% | -1.32% |
| CCn1c(=O)n(C2=C(CO)CN(CC3CCCCCCC3)CC2)c2ccccc21 [trap-101] | -2.39% | 1.16% | 1.23% | 1.48% | -3.08% |
| CC/C(=C(/CC)c1ccc(OP(=O)(O)O)cc1)c1ccc(OP(=O)(O)O)cc1 [fosfestrol] | -0.34% | 2.21% | -0.95% | 0.3% | -0.17% |
| CC(C)C[C@H](NC(=O)[C@@H](Cc1c[nH]c2ccccc12)NC(=O)[C@H](Cc1ccc(O)cc1)NC(=O)[C@H](CO)NC(=O)[C@H](Cc1c[nH]c2ccccc12)NC(=O)[C@H](Cc1c[nH]cn1)NC(=O)[C@@H]1CCC(=O)N1)C(=O)N[C@@H](CCCNC(=N)N)C(=O)N1CCC[C@H]1C(=O)NCC(N)=O [triptorelin] | -0.4% | 2.79% | 1.66% | 2.17% | 0.84% |
| Cc1c(N)nc([C@H](CC(N)=O)NC[C@H](N)C(N)=O)nc1C(=O)N[C@H](C(=O)N[C@H](C)[C@@H](O)[C@H](C)C(=O)N[C@H](C(=O)NCCc1nc(-c2nc(C(=O)NCCC[S+](C)C)cs2)cs1)[C@@H](C)O)[C@@H](OC1OC(CO)C(O)C(O)C1OC1OC(CO)C(O)C(OC(N)=O)C1O)c1cnc[nH]1 (stereo not given in full) [bleomycin] | -3.91% | -1.18% | -1.47% | -11.3% | -21.5% |
| O=C(O)[C@H](Cc1ccccc1)NCc1ccc(Cl)cc1 | 0.28% | -1.27% | -0.99% | 1.08% | 0.65% |

| Compound | inhibition of SARS-CoV-2 cytopathic effect (1 nM) | inhibition of SARS-CoV-2 cytopathic effect (8.33 nM) | inhibition of SARS-CoV-2 cytopathic effect (100 nM) | inhibition of SARS-CoV-2 cytopathic effect (833.33 nM) | inhibition of SARS-CoV-2 cytopathic effect (10000 nM) |
| --- | --- | --- | --- | --- | --- |
| Oc1ccc2c3c1O[C@H]1c4[nH]c5c(c4C[C@@]4(O)[C@@H](C2)N(CC2CC2)CC[C@]314)C[C@@]1(O)[C@H]2Cc3ccc(O)c4c3[C@@]1(CCN2CC1CC1)[C@H]5O4 [nor-binaltorphimine] | 1.48% | 0.42% | 2.76% | 1.16% | -1.05% |
| CC(=O)NCCc1c[nH]c2ccccc12 [N-acetyltryptamine] | 0.9% | 2.35% | 2.28% | -0.38% | 2.53% |
| C1CCC2(CC1)CCNCC2 [4,4-pentamethylenepiperidine] | 0.06% | 0.78% | -1% | 1.32% | 0.37% |
| Cc1c(C(=O)NN2CCOCC2)nn(-c2ccc(Cl)cc2Cl)c1-c1ccc(I)cc1 | 0.53% | 1.48% | 1.24% | -2.07% | 1.16% |
| CN1C(=O)N(c2cc(Cl)cc(Cl)c2)C(=O)[C@]12CN(Cc1cc(C(=O)O)cs1)C[C@H]2c1ccc(C#N)cc1 | -1.94% | 0.44% | 1.44% | 0.49% | -0.22% |
| CCN(CC)CCNC(=O)COc1ccc(OC)cc1 [mefexamide] | 1.84% | 2.71% | -0.86% | -0.89% | -2.3% |
| Cc1cc(=O)n(-c2ccccc2)n1C [phenazone] | 1.97% | -0.88% | -1.01% | -0.52% | 0.53% |
| CC1/C=C/C=C/C=C/C=C/C=C/C=C/C=C/C(OC2O[C@H](C)[C@@H](O)[C@H](N)[C@@H]2O)CC(O)C(C(=O)O)C(O)CC(=O)CC(O)CC(O)CC(O)CC(=O)CCCC(=O)CC(=O)OC1C(C)CC(C)C(O)CC(=O)c1ccc(N)cc1 (stereo not given in full) [candicidin] | -0.52% | 4.78% | 3.57% | 4.79% | -2.56% |
| COc1cc(OC)c(NC(=O)Nc2cc(C)on2)cc1Cl | 2.33% | 0.81% | 1.57% | 4.04% | 2.62% |
| Cc1[nH]cnc1CN1CCc2c(c3ccccc3n2C)C1=O [alosetron] | -0.13% | -3.23% | -3.51% | -1.58% | -2.24% |
| C[C@H](CCC(=O)O)[C@H]1CC[C@H]2[C@@H]3CC[C@@H]4C[C@H](O)CC[C@]4(C)[C@H]3C[C@H](O)[C@]12C [deoxycholic-acid] | -0.18% | 0.25% | -1.84% | -1.15% | -0.42% |
| CCCC(=O)Nc1ncnc2c1ncn2[C@@H]1O[C@@H]2COP(=O)(O)O[C@H]2[C@H]1OC(=O)CCC [bucladesine] | -1.3% | -3.37% | -2.82% | 0.58% | 1.04% |
| CN(C(=O)Cc1ccccc1)[C@H](CN1CCCC1)c1ccccc1 | -2.98% | -0.14% | 0.52% | 0.85% | -1.59% |
| CCc1cc2c(cc1N1CCC(N3CCOCC3)CC1)C(C)(C)c1[nH]c3cc(C#N)ccc3c1C2=O [alectinib] | 0.52% | 1.4% | -0.38% | -1.14% | 0.15% |
| COC(=O)Nc1nc2cc([S+]([O-])c3ccccc3)ccc2[nH]1 (stereo not given) [oxfendazole] | 3.62% | 1.23% | 6.94% | 0.7% | -1.5% |
| CC(C)[C@H](O)C(=O)N[C@@H](C)C(=O)N[C@@H]1C(=O)N(C)CCc2ccccc21 [semagacestat] | -0.47% | 3.54% | -1.88% | -1.76% | -3.08% |
| Cc1c(N(C)CS(=O)(=O)O)c(=O)n(-c2ccccc2)n1C [metamizole] | 5.03% | 0.47% | -1.36% | -3.82% | 0.29% |
| Cc1cnc(CNC(=O)c2c(=O)c3ccc(N4CCCN(C)CC4)nc3n3c2sc2ccccc23)cn1 | 0.83% | -2.59% | -1.2% | 4.48% | 0.59% |
